An excerpt weighted towards active compounds, which were near 4.5% of everything screened.
hgDAF12 agonist: hgDAF-12 agonism, primary luciferase screen | HEK293 GAL4-hgDAF12 UAS-luciferase reporter, agonist luminescence; normalized to butyrate control | activation, % at 6.8 µM | 1.8% of 370,000 active;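 active = activation above a cutoff set at the mean of all screened compounds plus 3 SD, cut at about 10% in these data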;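 note: 0% = DMSO wells and 100% = sodium butyrate wells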
DAX1 inh-1: NR0B1 (DAX1) inhibition. P51843. HEK293 Gal4-DAX1 luciferase reporter, luminescence. inhibition, % at 6.75 µM. 0.99% of 340,000 active;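 active = inhibition above the mean over all tested compounds plus 3 SD, cut at about 4.2% in these data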;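 note: 0% = DAX1-transfected cells with DMSO and 100% = empty-vector control cells with DMSO; inhibition shows as a rise in luminescence from relieved DAX1 repression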
ssDAF12 agonist: activates DAF-12 receptor from parasite S. stercoralis; HEK293 ssDAF-12/GRIP1 lit1-tk-luc reporter, luminescence; % of 3 µM dafachronic acid response; activation, % at 6.8 µM; 1% of 370,000 active; AID 652126;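 active = activation above the mean over all tested compounds plus 3 SD, cut at about 0.9% in these data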;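 note: 0% = DMSO-only wells and 100% = 3 µM delta7-dafachronic acid wells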
hcDAF12 agonist: activates DAF-12 receptor from parasite H. contortus; HEK293 hcDAF-12 lit1-tk-luc reporter, luminescence; 0% DMSO, 100% Δ7-dafachronic acid; 1.4% of 370,000 active; activation, % at 6.8 µM; AID 652067;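 active = activation above the mean of all tested compounds plus 3 SD, cut at about 5.5% in these data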;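 note: 100% = response to 3 µM Δ7-dafachronic acid high control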
FXN GAA850 act: activators of GAA850 frataxin (FXN) promoter. 0.56% of 360,000 active. HEK293 lucGAA850 FXN promoter luciferase reporter, 24 h; percent of 10 µM SAHA response. activation, % at 6 µM;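 active = activation above the average of all compounds screened plus 3 SD, cutoff fixed separately per campaign, cut at about 7.5% in these data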;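 note: 0% = DMSO wells and 100% = 10 µM SAHA wells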
DAX1 inh-2: blocks DAX1 repression of SF-1 activated StAR promoter; AID 652010; inhibition, % at 6.8 µM; HEK293T StAR-luciferase reporter, SF-1/DAX-1 repression relief; 1.1% of 370,000 active;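 active = inhibition above the mean over all tested compounds plus 3 SD, cut at about 3.6% in these data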;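 note: 0% = DAX-1 cells with DMSO and 100% = cells lacking DAX-1 with DMSO; higher inhibition means more luminescence from relief of DAX-1 repression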
GAA30 counter: GAA30 FXN promoter activation counter-screen; shares compounds with FXN GAA850 act; HEK293 lucGAA30 FXN promoter luciferase, 24 h; DMSO = 0%, 5 µM ipriflavone = 100%; activation, % at 6 µM; 66% of 1,900 active;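 active = mean activation above the mean of solvent-only control wells plus 3 SD, cut at about 22% in these data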;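 note: counterscreen of GAA850 promoter hits where activity marks nonselective or luminescence artifacts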
FXN GAA850 conf: GAA850 FXN promoter activation confirmation; shares compounds with FXN GAA850 act; HEK293 lucGAA850 FXN promoter luciferase reporter, 24 h; 100% = activation by SAHA; activation, % at 6 µM; 86% of 1,900 active; AID 588351;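 active = mean activation above a set limit taken from the primary screen, cut at about 8% in these data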;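 note: 0% = DMSO wells and 100% = 10 µM SAHA wells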
DAX1 conf: NR0B1 (human) inhibition, confirmation. shares compounds with DAX1 inh-2. inhibition, % at 6.8 µM. 87% of 2,400 active. HEK293T StAR-promoter luciferase reporter, SF-1/DAX-1 repression;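 active = inhibition above the average of every tested compound plus 3 SD, cut at about 3.8% in these data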;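 note: 0% = DAX-1 cells with DMSO and 100% = no DAX-1 control cells with DMSO; active compounds raise luminescence by relieving repression of the StAR reporter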
SF1 AF2mut Luc: counter-screen for DAX1 inhibitors: nonselective inhibitors with SF-1 AF2 mutant. shares compounds with DAX1 inh-2. HEK293 StAR-luciferase, luminescence. inhibition, % at 6.8 µM. 78% of 2,400 active;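 active = inhibition above the mean of all tested compounds plus 3 SD, cut at about 3% in these data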;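 note: 0% = DAX-1 transfected cells with DMSO and 100% = cells without DAX-1 with DMSO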
LXRb hcDAF ctr: counter-screen for hcDAF-12 agonists: agonists of human LXR-beta; AID 743027; shares compounds with hcDAF12 agonist; HEK293 Gal4-LXR tk-luc reporter, luminescence, 24 h; normalized: DMSO 0%, positive control 100%; activation, % at 6.8 µM; 3,400 tested, under 10 active;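 active = mean percent activation of the reporter above a cutoff set as the average over tested compounds plus their standard deviation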
Target sequence (P55055 whole entry, looked up, the tested form may be a part): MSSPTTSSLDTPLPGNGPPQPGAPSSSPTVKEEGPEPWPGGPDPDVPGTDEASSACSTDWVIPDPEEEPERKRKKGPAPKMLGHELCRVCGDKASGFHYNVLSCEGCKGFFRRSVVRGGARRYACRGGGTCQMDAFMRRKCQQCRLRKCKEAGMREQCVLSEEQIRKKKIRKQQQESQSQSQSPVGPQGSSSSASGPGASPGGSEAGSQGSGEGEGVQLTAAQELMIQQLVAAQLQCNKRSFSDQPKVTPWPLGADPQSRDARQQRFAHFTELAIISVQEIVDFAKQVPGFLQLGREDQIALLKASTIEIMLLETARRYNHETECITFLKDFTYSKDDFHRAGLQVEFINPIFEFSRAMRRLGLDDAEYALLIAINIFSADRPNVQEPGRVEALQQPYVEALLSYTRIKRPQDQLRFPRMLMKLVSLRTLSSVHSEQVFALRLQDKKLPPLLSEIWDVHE
hcDAF12 conf: hcDAF-12 agonism, confirmation assay | 61% of 3,400 active | HEK293 hcDAF-12 lit1-tk-luc reporter, luminescence; % of Δ7-dafachronic acid response | shares compounds with hcDAF12 agonist | activation, % at 6.8 µM;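 active = mean activation across triplicate tests above the threshold derived from the earlier primary screen, cut at about 5.5% in these data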;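 note: 0% = DMSO only wells and 100% = 3 µM Δ7-dafachronic acid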
hgDAF12 conf: hgDAF-12 agonism, confirmation assay; shares compounds with hgDAF12 agonist; HEK293 GAL4-hgDAF12 luciferase reporter, agonist mode; percent of butyrate response; activation, % at 6.8 µM; 80% of 3,300 active; AID 743050;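 active = mean activation over triplicate wells above the hit cutoff derived from the earlier primary screen, cut at about 11% in these data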;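 note: 0% = DMSO low control and 100% = 2 mM sodium butyrate high control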
LXR ag 2: LXR-beta agonism as DAF-12 counter-screen; shares compounds with hgDAF12 agonist; HEK293 Gal4-LXR luciferase reporter, 24 h; activation, % at 6.8 µM; 3,300 tested, under 10 active; AID 743051;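 active = mean activation of the triplicate above a set limit carried over from the primary screen, none filed active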
Active calls of the source: *; x = no result shown.

SMILES	hgDAF12 agonist	DAX1 inh-1	ssDAF12 agonist	hcDAF12 agonist	FXN GAA850 act	DAX1 inh-2	GAA30 counter	FXN GAA850 conf	LXRb hcDAF ctr	hcDAF12 conf	hgDAF12 conf	LXR ag 2	others
Cc1c(Cl)ccc2sc(NC(=O)c3ccco3)nc12	21*	3	1.2*	10*	7.7*	6.0*	105*	38*	2	9.9*	21*	1	DAX1 conf=12*;SF1 AF2mut Luc=8.7*
O=C(C(=O)N1CCC(CNC(=O)c2cccnc2Cl)CC1)c1cc2ccccc2o1	0	x	-1	1	x	0	x	x	x	x	x	x
COc1ccc(Nc2nccc(-c3cccc(N)c3)n2)cc1	34*	2	1	13*	13*	2	130*	100*	2	8.7*	21*	1
Cc1ccc(-n2nc(C)c(C(C)(O)C(F)(F)F)c2N)cc1 (stereo unspecified)	1	1	-2	0	-1	0	x	x	x	x	x	x
CC(C)(C)OC(=O)NCc1cc2c(cc1/C=C/S(=O)(=O)NCc1ccc(F)cc1)OCO2	-5	x	-1	-3	x	0	x	x	x	x	x	x
COc1ccc(-c2cc(=O)c3cc(OC)ccc3[nH]2)cc1	x	-1	x	x	1	x	x	x	x	x	x	x
CCS(=O)(=O)Nc1cc(-c2nc3cccnc3s2)ccc1C	22*	3	1	8.3*	7.9*	6.4*	117*	34*	1	5.6*	16*	1	DAX1 conf=8.9*;SF1 AF2mut Luc=7.7*
COC1=C[C@H](C(=O)NCc2ccccn2)[C@H](C)[C@@H](c2ccccc2)CC1=O	1	x	-1	1	x	-1	x	x	x	x	x	x
Oc1cccc2ccc(/C=C/c3cccs3)nc12	20*	4	2.3*	17*	11*	2	35*	24*	1	12*	20*	1
COc1ccc2cc3cc(C(=O)N4CCCCC4C)oc3nc2c1 (stereo unspecified)	14*	-1	0	4	8.0*	11*	122*	38*	x	x	17*	1	DAX1 conf=10*;SF1 AF2mut Luc=5.3*
C=CCN1C(=O)c2n[nH]c(COC)c2C1c1ccc(F)cc1 (stereo unspecified)	0	x	0	3	x	-1	x	x	x	x	x	x
CC1(C)CC(=O)c2c(O)cc(OCc3ccc(Br)cc3)cc2O1	14*	4	0	5	9.4*	4.6*	99*	36*	x	x	9	1	DAX1 conf=13*;SF1 AF2mut Luc=8.9*
Cc1nn(-c2nnc(NC3CCCCC3)nn2)c(C)c1Br	18*	4	1.8*	6.1*	8.6*	5.2*	124*	40*	x	x	16*	1	DAX1 conf=13*;SF1 AF2mut Luc=8.3*
COc1ccc(C(=O)OCCN(C)C2CN(Cc3cn(Cc4cccc(F)c4)nn3)S(=O)(=O)C2)cc1OC (stereo unspecified)	0	x	-2	-1	x	-1	x	x	x	x	x	x

From PubChem
